Bioassay records as filed in PubChem BioAssay.
A1 inh: inducers of caspase activity in MEF A1-2A-BIM cells, primary screen, A1 inhibitor project, cell-based, CaspaseGlo luminescence; caspase-Glo luminescence, 3 h; percent of clofoctol signal, DMSO as zero; caspase activation, % (no concentration beside the values); 21,000 tested, 0.51% active; AID 2241, 2010;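 active = most replicate scores above 10, or exactly half above 10 with mean activity above 10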;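 note: effector caspase 3 and 7 activity cleaving a DEVD luciferin substrate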
A number is an active result; i = inactive. The full list was thinned out, with hits kept by preference.

SMILES | A1 inh
COC(=O)CNC(c1ccccc1)c1cc(Br)ccc1NC(=O)c1ccccc1Cl (configuration not stated) | i
Cc1ccc(-c2nc(NC(=O)C(C(C)C)N3C(=O)c4ccccc4C3=O)sc2C)cc1 (configuration not stated) | i
COc1cccc(CNC(=O)c2cnn3c(C)c(Cc4c(C)cc(C)cc4C)c(C)nc23)c1 | i
CCn1c2c(c3cc(Br)ccc31)CCCC2=O | i
Cc1c(C(=O)Nc2ccccc2Br)oc2ccc(S(=O)(=O)N3CCCC3)cc12 | 60
CCOC(=O)c1cc(-c2ccccc2)sc1NC(=O)CCN1CCN(CC)CC1 | 12
COc1ccccc1NC(=O)C(NC(=O)c1ccccc1NC(=O)c1ccccc1)C(C)C (configuration not stated) | i
Oc1ccc(/C=N/c2nccs2)cc1 | i
CCCc1nc(N)c(C#N)c(-c2ccccc2)c1CC | i
O=C(Nc1cccc(F)c1)C1CCN(c2ncnc3c2sc2cccc(F)c23)CC1 | i
COc1cccc(NC(=O)COc2ccccc2OC)c1 | i
COC(=O)C1=C(O)/C(=C/c2ccc(C(C)(C)C)cc2)N=C1C | i
N#Cc1c(N)nc(SCC(=O)c2ccc3ccccc3c2)c(C#N)c1-c1cccc(F)c1 | i
CCn1c2c(c3cc(C4CCCCC4)ccc31)CCCC2=O | i
O=C(Cn1nc(C(F)(F)F)c2c1CCCC2)N(Cc1ccccc1)Cc1ccccc1 | i
COc1ccc(C(=O)NC(=S)Nc2ccc3[nH]c(=O)[nH]c3c2)cc1OC | i
CCOC(=O)c1c(NC(=O)CSc2cc(C)c3ccccc3n2)sc2c1CCC2 | i
O=C(CSc1nc(-c2ccco2)cc(C(F)(F)F)n1)N(Cc1ccccc1)Cc1ccccc1 | i
Cc1c(C(=O)Nc2ccc(S(=O)(=O)N3CCCCC3C)cc2)oc2ccccc12 (configuration not stated) | i
Cc1ccc(NC(=O)c2oc3ccc(S(=O)(=O)N4CCCC4)cc3c2C)cc1C | i
CCn1c2c(c3cc(C4CCCCC4)ccc31)CCC/C2=N\O | 15
N#Cc1c(N)nc(Sc2ccc(Cl)cc2)c(C#N)c1-c1ccccc1 | 42
CCCc1c(-c2ccccc2)nc2sc3c(c2c1N)CCCCC3 | i
Cn1c(=O)c2c(nc(S(C)(=O)=O)n2C)n(C)c1=O | i
C=CCOc1nc(NCC)nc(N(C)C)n1 | i
SMILES | A1 inh
COc1cc(NC(=O)COc2cc(C)c(Cl)c(C)c2)ccc1NC(=O)c1cc2ccccc2o1 | 17
Cc1ccc(-n2cc(-c3ccccc3)c3c(N4CCCC4)ncnc32)cc1 | i
COC(=O)c1cc(S(=O)(=O)/C=C/c2ccccc2)c(Cl)cc1Cl | i
CCOC(=O)c1cc(CC)sc1NC(=S)Nc1ccccc1C(F)(F)F | i
COc1ccc(-c2oc3ncn(CC(C)C)c(=N)c3c2-c2ccc(OC)cc2)cc1 | i
Cc1ccc(S(=O)(=O)c2cn(Cc3cccc(Cl)c3)c3cc4c(cc3c2=O)OCO4)cc1 | i
O=C(Nc1ccccc1)OCc1ccc(-c2cc(C(F)(F)F)cc(C(F)(F)F)c2)o1 | i
CC12CC3(C)CC(C)(C1)CC(CN=Cc1ccc(O)cc1)(C2)C3 | 13
COc1ccc(C(=O)NC(=O)c2ccccc2O)cc1OC | i
CCc1c(C)sc(NC(=O)C2CC3CCC2C3)c1C(=O)OC (configuration not stated) | i
Cc1cc(C)cc(NC(=O)c2cc3ccccc3o2)c1 | i
